What was measured:
Experiment in all cases: DAPPL (digital affinity profiling via proximity ligation, sequencing); 10 mM Tris-HCl pH 7.5, 50 mM NaCl, 1 mM DTT, 4% glycerol, room temperature, 30 min; GST-TFs on glutathione beads, 16-mer random dsDNA library, 0.1% formaldehyde crosslink after washing; high values mean tight binding
FEV = target: T1, FEV (Homo sapiens, UniProt Q99581 1-238); settings: protein: recombinant; tags: N-terminal GST; dsDNA, one strand shown
T1 sequence: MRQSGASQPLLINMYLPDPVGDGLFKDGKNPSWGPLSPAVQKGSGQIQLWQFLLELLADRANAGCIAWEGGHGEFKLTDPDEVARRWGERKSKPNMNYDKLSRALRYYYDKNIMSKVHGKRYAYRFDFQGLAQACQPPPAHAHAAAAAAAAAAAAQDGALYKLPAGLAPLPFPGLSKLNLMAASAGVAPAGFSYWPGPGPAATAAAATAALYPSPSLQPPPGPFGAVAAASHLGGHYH
How it was run: (§1)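 Human transcription factors were made in yeast as GST fusions, captured on glutathione beads and barcoded with DNA. With a tag-only sample included, the pool was incubated with 200 nmole of a random double-stranded 16-mer DNA library in Tris/NaCl/DTT/glycerol buffer at room temperature for 30 min, then crosslinked with 0.1% formaldehyde after washing, ligated by proximity, amplified and sequenced. For binding signal, each hexamer's read frequency for a factor is divided by its frequency for the tag-only sample.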

ETV5 = ETV5 (Homo sapiens, UniProt P41161 1-510); settings: protein: recombinant; tags: N-terminal GST; dsDNA, one strand shown
How it was run: as §1

HSF1 = HSF1 (Homo sapiens, UniProt Q00613 1-529); settings: protein: recombinant; tags: N-terminal GST; chain copies: 3; dsDNA, one strand shown
How it was run: as §1

SPIC = target: T2, SPIC (Homo sapiens, UniProt Q8N5J4 1-248); settings: protein: recombinant; tags: N-terminal GST; dsDNA, one strand shown
T2 sequence: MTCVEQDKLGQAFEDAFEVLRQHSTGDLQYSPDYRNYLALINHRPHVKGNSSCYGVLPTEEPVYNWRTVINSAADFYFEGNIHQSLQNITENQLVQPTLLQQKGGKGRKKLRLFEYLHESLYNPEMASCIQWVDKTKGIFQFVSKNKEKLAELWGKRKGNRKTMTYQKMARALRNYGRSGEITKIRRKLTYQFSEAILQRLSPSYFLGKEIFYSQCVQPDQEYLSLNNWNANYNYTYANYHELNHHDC
How it was run: as §1

ELF4 = ELF4 (Homo sapiens, UniProt Q99607 1-663); settings: protein: recombinant; tags: N-terminal GST; dsDNA, one strand shown
How it was run: as §1

ELK4 = target: T3, ELK4 (Homo sapiens, UniProt P28324-2 1-405); settings: protein: recombinant; tags: N-terminal GST; dsDNA, one strand shown
T3 sequence: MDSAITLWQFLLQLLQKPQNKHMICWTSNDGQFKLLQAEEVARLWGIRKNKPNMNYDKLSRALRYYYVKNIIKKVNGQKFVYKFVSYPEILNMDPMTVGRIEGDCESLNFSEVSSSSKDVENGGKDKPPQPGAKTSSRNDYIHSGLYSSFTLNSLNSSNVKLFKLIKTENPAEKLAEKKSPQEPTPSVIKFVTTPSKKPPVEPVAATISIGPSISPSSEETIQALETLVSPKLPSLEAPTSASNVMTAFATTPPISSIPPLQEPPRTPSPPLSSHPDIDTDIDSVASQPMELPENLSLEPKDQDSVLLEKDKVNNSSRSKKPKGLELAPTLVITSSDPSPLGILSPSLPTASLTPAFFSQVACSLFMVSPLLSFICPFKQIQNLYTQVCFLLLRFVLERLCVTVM
How it was run: as §1

ETV2 = target: T4, ETV2 (Homo sapiens, UniProt O00321 1-342); settings: protein: recombinant; tags: N-terminal GST; dsDNA, one strand shown
T4 sequence: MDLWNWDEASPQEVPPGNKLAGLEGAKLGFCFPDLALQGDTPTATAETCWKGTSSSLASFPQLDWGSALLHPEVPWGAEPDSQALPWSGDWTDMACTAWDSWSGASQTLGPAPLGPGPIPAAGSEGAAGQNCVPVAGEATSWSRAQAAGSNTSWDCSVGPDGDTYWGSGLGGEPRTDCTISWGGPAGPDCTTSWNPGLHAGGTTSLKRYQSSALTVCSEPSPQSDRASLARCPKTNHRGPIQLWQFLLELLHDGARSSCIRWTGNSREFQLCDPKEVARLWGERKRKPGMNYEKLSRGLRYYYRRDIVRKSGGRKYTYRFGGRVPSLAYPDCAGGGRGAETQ
How it was run: as §1

ELF3 = target: T5, ELF3 (Homo sapiens, UniProt P78545 1-371); settings: protein: recombinant; tags: N-terminal GST; dsDNA, one strand shown
T5 sequence: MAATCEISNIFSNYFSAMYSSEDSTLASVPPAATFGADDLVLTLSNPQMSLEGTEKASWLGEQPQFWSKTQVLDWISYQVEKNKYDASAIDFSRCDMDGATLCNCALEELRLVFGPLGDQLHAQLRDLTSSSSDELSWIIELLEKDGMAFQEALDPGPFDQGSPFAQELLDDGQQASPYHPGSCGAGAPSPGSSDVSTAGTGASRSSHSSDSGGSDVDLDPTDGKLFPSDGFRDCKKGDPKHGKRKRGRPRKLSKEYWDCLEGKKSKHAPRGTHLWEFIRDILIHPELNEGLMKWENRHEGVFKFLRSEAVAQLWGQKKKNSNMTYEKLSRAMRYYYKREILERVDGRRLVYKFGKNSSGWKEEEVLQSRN
How it was run: as §1

CRX = CRX (Homo sapiens, UniProt O43186 1-299); settings: protein: recombinant; tags: N-terminal GST; dsDNA, one strand shown
How it was run: as §1

ETV1 = ETV1 (Homo sapiens, UniProt P50549 1-477); settings: protein: recombinant; tags: N-terminal GST; dsDNA, one strand shown
How it was run: as §1

ETV5, sequence (P41161 whole entry): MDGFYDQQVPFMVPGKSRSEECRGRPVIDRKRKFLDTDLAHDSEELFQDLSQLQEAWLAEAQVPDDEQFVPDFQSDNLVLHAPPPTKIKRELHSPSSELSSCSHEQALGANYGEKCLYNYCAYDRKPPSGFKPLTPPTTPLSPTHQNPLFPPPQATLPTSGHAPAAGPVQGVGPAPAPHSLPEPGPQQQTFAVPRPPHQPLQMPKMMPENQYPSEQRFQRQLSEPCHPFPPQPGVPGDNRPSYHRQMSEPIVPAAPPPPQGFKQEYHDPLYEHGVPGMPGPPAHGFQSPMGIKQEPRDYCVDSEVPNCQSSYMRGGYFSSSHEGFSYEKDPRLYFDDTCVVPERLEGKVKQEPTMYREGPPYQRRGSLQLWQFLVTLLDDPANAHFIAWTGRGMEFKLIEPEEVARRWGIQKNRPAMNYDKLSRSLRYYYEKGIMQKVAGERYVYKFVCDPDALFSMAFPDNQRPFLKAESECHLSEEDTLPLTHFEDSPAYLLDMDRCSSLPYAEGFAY
HSF1, sequence (Q00613 whole entry): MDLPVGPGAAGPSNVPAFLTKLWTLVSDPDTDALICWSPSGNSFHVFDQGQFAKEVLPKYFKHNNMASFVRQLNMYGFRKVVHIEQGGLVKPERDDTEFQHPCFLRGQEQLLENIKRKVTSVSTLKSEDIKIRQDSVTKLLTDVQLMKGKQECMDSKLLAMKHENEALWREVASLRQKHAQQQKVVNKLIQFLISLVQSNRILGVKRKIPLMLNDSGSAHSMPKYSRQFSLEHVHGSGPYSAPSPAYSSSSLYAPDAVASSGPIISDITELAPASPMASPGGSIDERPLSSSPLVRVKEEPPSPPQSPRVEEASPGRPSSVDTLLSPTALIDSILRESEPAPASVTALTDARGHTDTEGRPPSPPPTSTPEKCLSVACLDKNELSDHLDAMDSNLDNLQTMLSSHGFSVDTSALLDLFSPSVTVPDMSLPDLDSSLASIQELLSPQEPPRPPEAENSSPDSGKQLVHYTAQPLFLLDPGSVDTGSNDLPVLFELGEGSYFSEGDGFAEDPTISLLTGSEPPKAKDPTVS
ETV1, sequence (P50549 whole entry): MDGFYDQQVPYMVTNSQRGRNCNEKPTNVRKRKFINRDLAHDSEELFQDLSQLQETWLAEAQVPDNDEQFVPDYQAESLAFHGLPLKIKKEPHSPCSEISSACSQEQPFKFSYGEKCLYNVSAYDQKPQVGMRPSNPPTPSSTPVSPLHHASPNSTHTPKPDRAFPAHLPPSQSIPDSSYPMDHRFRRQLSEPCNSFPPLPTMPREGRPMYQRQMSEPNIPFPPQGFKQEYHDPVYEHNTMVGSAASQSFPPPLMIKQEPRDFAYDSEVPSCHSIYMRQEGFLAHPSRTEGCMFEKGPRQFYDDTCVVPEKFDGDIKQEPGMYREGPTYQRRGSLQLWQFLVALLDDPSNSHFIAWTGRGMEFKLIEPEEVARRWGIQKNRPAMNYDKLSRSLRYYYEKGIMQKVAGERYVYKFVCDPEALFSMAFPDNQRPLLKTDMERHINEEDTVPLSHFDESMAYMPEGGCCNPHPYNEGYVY
ELF4, sequence (Q99607 whole entry): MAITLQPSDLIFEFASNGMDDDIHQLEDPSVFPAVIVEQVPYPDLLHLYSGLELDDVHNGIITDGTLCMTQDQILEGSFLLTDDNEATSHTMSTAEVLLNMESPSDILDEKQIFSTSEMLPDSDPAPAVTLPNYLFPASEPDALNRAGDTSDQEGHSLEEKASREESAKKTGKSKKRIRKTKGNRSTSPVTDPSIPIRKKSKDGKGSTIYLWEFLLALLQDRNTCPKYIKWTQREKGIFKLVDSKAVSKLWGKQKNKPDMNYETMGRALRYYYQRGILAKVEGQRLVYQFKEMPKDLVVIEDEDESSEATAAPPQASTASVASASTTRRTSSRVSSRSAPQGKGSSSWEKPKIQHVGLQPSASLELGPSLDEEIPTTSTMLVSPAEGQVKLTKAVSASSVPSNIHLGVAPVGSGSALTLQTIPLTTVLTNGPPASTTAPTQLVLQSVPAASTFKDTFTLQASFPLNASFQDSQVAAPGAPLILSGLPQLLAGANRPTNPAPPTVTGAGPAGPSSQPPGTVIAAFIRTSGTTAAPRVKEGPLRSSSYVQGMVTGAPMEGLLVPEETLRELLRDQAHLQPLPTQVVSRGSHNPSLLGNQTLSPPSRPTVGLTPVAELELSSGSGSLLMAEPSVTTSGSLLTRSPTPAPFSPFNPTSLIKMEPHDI
CRX, sequence (O43186 whole entry): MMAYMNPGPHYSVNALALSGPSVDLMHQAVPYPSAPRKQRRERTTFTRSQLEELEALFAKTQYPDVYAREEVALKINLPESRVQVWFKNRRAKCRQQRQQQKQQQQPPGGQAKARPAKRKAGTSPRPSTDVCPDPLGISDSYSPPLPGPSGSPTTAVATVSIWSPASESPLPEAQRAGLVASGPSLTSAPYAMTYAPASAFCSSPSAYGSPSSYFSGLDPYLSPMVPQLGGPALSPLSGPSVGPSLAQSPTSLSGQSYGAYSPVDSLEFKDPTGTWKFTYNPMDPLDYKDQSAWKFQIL

For CATTTT, the binding signal (FEV) was 1.19 fold enrichment (6-mer frequency, TF over GST control), the binding signal (ETV5) was 1.23 fold enrichment (6-mer frequency, TF over GST control) and the binding signal (HSF1) was 1.19 fold enrichment (6-mer frequency, TF over GST control). The binding signal (SPIC) was 1.18 fold enrichment (6-mer frequency, TF over GST control), the binding signal (ELF4) was 1.32 fold enrichment (6-mer frequency, TF over GST control) and the binding signal (ELK4) was 1.32 fold enrichment (6-mer frequency, TF over GST control). The binding signal (ETV2) was 1.35 fold enrichment (6-mer frequency, TF over GST control), the binding signal (ELF3) was 1.21 fold enrichment (6-mer frequency, TF over GST control) and the binding signal (CRX) was 1.04 fold enrichment (6-mer frequency, TF over GST control). The binding signal (ETV1) was 1.24 fold enrichment (6-mer frequency, TF over GST control).
